Results taken from PubChem BioAssay (Tox21).
Where “and” joins values, the source holds several entries; their conditions need not be identical. Identical values can stand only once. Results filed as inconclusive are left out. Calls of active or inactive are those of the source. Unless noted, calls come from the whole dose curve; as a rule, active = well fitted curve in the direction sought with a large enough effect in the repeat runs; inconclusive = weak or mixed curves; inactive = no such curve, though single readings can be large; an effect the other way counts as inactive or inconclusive.

Columns and labels:
[1] = qHTS assay to identify small molecule antagonists of the androgen receptor (AR) signaling pathway using the MDA cell line in the presence of 0.5 nM R1881 - cell viability counter screen (AID 1259242); note: nearly all actives have a fitted effect of over 45% in size; note: potency is the fitted concentration of half-maximal effect
In short: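 Live-cell protease activity was measured by CellTiter-Fluor fluorescence after 30 min. Before that, MDA-kb2 MMTV-luciferase cells had 16 hr at 37C without CO2, exposed to test compounds and 0.5 nM R1881 final.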

[2] = target: Estrogen receptor (Homo sapiens) (UniProt P03372); test: qHTS assay to identify small molecule antagonists of the estrogen receptor alpha (ER-alpha) signaling pathway using the BG1 cell line in the presence of 0.1 nM 17-beta-estradiol (AID 1259244); note: nearly all actives have a fitted effect of over 50% in size; note: potency is the fitted concentration of half-maximal effect
In short: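 Luciferase luminescence (ONE-Glo, 30 min at room temperature) was read after 22 hr at 37C exposure to compounds plus 17beta-estradiol at 0.1 nM final. Cells were VM7Luc4E2 with endogenous ER-alpha and an ERE-driven luciferase, pre-cultured 5 days in hormone-depleted medium.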

[3] = qHTS assay to identify small molecule HDAC inhibitors (AID 1259364); note: nearly all actives have a fitted effect of over 45% in size; note: potency is the fitted concentration of half-maximal effect
In short: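 Luminescence read after 30 min room-temperature HDAC-Glo incubation measures cellular class I/II HDAC activity. Compounds were applied for 2 hr at 37 C to HCT-116 wild-type cells seeded the day before.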

[4] = qHTS assay to identify small molecule HDAC inhibitors - cell viability counter screen (AID 1259365); note: nearly all actives have a fitted effect of over 50% in size; note: potency is the fitted concentration of half-maximal effect
In short: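 HCT-116 wild-type, overnight attachment; 2hr drug exposure, 37C; CellTiter-Glo luminescent ATP readout after 30min RT.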

[5] = qHTS assay to identify small molecule agonists of the sonic hedgehog signaling (Shh) pathway - cell viability counter screen (AID 1259366); note: nearly all actives have a fitted effect of over 50% in size; note: potency is the fitted concentration of half-maximal effect
In short: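 Compounds in DMSO were pin-transferred onto 3T3 Gli1-Luc cells that had settled 4hr; plates then stood 24hr at 37C and 5% CO2. One hour before the end, CellTiter-Fluor was added and fluorescence recorded.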

[6] = qHTS assay to identify small molecule antagonists of the sonic hedgehog signaling (Shh) pathway - cell viability counter screen (AID 1259367); note: nearly all actives have a fitted effect of over 55% in size; note: potency is the fitted concentration of half-maximal effect
In short: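 Conditioned medium drove Shh signaling in 3T3 Gli1-Luc cells exposed to compounds at 37C and 5% CO2. Viability was determined from CellTiter-Fluor fluorescence, with reagent incubated 1 hr after 23 hr of treatment.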

[7] = qHTS assay to identify small molecule agonists of the sonic hedgehog signaling (Shh) pathway (AID 1259368; calls by dose curve; note: nearly all actives have a fitted effect of over 15% in size; note: potency is the fitted concentration of half-maximal effect)
In short: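 Luminescence was read after 30 min at room temperature with luciferase reagent. Before that, 3T3Gli1-Luc cells (NIH/3T3 clone, stable Gli1-Luc reporter; 2,000/well) were exposed to compounds for 24 hr at 37C, 5% CO2, compounds being added 4 hr post-plating.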

[8] = qHTS assay to identify small molecule antagonists of the sonic hedgehog signaling (Shh) pathway (AID 1259369; calls by dose curve; note: nearly all actives have a fitted effect of over 45% in size; note: potency is the fitted concentration of half-maximal effect)
In short: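 Antagonist mode: compound added to 3T3 Gli1-Luc cells followed by conditioned-medium stimulation, 24 h at 37 C, 5% CO2. Inhibition taken as loss of Gli1-driven luciferase luminescence.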

[9] = qHTS assay to identify small molecule phospholipidosis (PLD) inducers (AID 1259344; active = well fitted curve in the direction sought with a large enough effect; an effect the other way counts as inactive or inconclusive)
In short: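 After 4 h attachment on collagen I, HepG2 cells were dosed with compound alongside LipidTOX Red, kept 24 h at 37 C, fixed, and imaged for lamellar phospholipid pits.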
% is set by controls: 0 for no effect and ±100 for the full control effect.

Estrogen receptor (Homo sapiens), sequence (P03372 whole entry, looked up): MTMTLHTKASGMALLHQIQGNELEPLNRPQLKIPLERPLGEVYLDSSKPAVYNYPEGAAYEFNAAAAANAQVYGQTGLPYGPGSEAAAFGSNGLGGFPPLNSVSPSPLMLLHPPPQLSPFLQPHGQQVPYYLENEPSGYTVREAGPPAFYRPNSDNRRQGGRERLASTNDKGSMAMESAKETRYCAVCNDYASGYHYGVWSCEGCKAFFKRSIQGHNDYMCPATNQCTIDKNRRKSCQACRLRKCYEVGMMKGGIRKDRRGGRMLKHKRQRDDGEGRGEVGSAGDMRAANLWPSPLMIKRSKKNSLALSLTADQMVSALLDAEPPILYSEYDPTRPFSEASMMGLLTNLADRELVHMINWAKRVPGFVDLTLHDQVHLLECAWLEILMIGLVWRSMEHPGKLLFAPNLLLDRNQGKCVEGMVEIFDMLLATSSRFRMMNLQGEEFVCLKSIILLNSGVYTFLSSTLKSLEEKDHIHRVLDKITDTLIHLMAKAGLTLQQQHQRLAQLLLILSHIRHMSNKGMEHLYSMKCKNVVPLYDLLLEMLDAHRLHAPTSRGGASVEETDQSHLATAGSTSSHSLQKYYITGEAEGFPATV

O=C(O)[C@H](O)[C@@H](O)C(=O)O
inactive: Potency [1] | Potency [2] | Potency [3] | Potency [4] | Potency [5] | Potency [6] | Potency [7] | Potency [8]

CCCCN(CCCC)C(=S)[S-].CCCCN(CCCC)C(=S)[S-].[Ni+2]
inactive: Potency [1] | Potency [2] | Potency [3] | Potency [4] | Potency [5] | Potency [6] | Potency [7]

O=[N+]([O-])c1ccc(Cl)c(Cl)c1Cl
inactive: Potency [1] | Potency [2] | Potency [3] | Potency [4] | Potency [5] | Potency [6] | Potency [7]

c1ccc(N=NNc2ccccc2)cc1
active: Potency [3] 15.9 µM and 24.3 µM
inactive: Potency [1] | Potency [2] | Potency [4] | Potency [5] | Potency [6] | Potency [7]

C=Cc1cccc(CCl)c1
inactive: Potency [1] | Potency [2] | Potency [3] | Potency [4] | Potency [5] | Potency [7] | Potency [8]

COC(=O)C(C)N(C(=O)c1ccco1)c1c(C)cccc1C (stereo not drawn)
inactive: Potency [1] | Potency [2] | Potency [3] | Potency [4] | Potency [5] | Potency [6] | Potency [7]

C=CCBr
inactive: Potency [1] | Potency [2] | Potency [3] | Potency [4] | Potency [5] | Potency [7] | Potency [8]

CN/C(=N\[N+](=O)[O-])NCc1cnc(Cl)s1
inactive: Potency [1] | Potency [2] | Potency [3] | Potency [4] | Potency [5] | Potency [6] | Potency [7] | Potency [8]

c1csc(-c2ccc(-c3cccs3)s2)c1
inactive: Potency [1] | Potency [2] | Potency [4] | Potency [5] | Potency [6]
active: Potency [3] 5.45 µM | Potency [7] 9.69 µM

Oc1cccc(Cl)c1Cl
inactive: Potency [1] | Potency [2] | Potency [3] | Potency [4] | Potency [5] | Potency [7] | Potency [8]

CC(C)C(Br)C(=O)NC(N)=O (stereo not drawn)
inactive: Potency [1] | Potency [2] | outcome [9] | Potency [3] | Potency [4] | Potency [7]

O=[N+]([O-])c1cc(C(F)(F)F)c(Cl)c([N+](=O)[O-])c1Nc1ncc(C(F)(F)F)cc1Cl
active: Potency [1] 4.86 µM | Potency [2] 24.3 µM | Potency [4] 54.5 µM | Potency [5] 4.33 µM | Potency [6] 6.11 µM | Potency [8] 3.86 µM
inactive: Potency [3] | Potency [7]

CN1C2CCC(C)(C)C1CC(OC(=O)C(O)(c1cccs1)c1cccs1)C2 (stereo not drawn)
inactive: Potency [1] | Potency [2] | Potency [3] | Potency [4] | Potency [6] | Potency [7]

Cc1ccc2cc3c(ccc4ccccc43)c3c2c1CC3
inactive: Potency [1] | Potency [3] | Potency [4] | Potency [5] | Potency [6] | Potency [7] | Potency [8]
active: Potency [2] 0.546 µM

N#Cc1c[nH]cc1-c1cccc2c1OC(F)(F)O2
active: Potency [2] 24.3 µM
inactive: Potency [1] | Potency [3] | Potency [4] | Potency [5] | Potency [6] | Potency [7]

ClC1=C(Cl)[C@]2(Cl)[C@@H]3[C@H]4C[C@H]([C@@H]5O[C@H]45)[C@@H]3[C@@]1(Cl)C2(Cl)Cl
active: Potency [6] 68.5 µM | Potency [8] 24.3 µM
inactive: Potency [1] | Potency [2] | outcome [9] | Potency [3] | Potency [7]

CCNc1nc(NC(C)C(C)C)nc(SC)n1 (stereo not drawn)
inactive: Potency [1] | Potency [2] | Potency [3] | Potency [4] | Potency [5] | Potency [6] | Potency [7]

CCCCCCC[CH2][Sn]([Cl])([Cl])[CH2]CCCCCCC
inactive: Potency [1] | Potency [2] | Potency [3] | Potency [4] | Potency [5] | Potency [6] | Potency [8]

CCN(CC)C(=O)N[C@@H]1C=C2c3cccc4[nH]cc(c34)C[C@@H]2N(C)C1
inactive: Potency [1] | Potency [2] | outcome [9] | Potency [3] | Potency [4] | Potency [5] | Potency [7]

COc1c2c(cc3c1OCO3)CCN(C)C2
inactive: Potency [1] | Potency [2] | outcome [9] | Potency [3] | Potency [4] | Potency [5] | Potency [6] | Potency [7] | Potency [8]

Oc1ccc([C@H]2CNCc3c2ccc(O)c3O)cc1O
inactive: Potency [1] | Potency [2] | PLD induction [9] -2.7% [at 7.66 µM] | Potency [3] | Potency [4] | Potency [5] | Potency [7]

Cc1c([N+](=O)[O-])c(C)c([N+](=O)[O-])c(C(C)(C)C)c1[N+](=O)[O-]
inactive: Potency [1] | Potency [2] | Potency [3] | Potency [4] | Potency [5] | Potency [6] | Potency [7] | Potency [8]

[O]=[Cr][O][Cr]=[O]
inactive: Potency [1] | Potency [2] | Potency [3] | Potency [4] | Potency [5] | Potency [6] | Potency [7] | Potency [8]

COC(=O)/C=C(\C)OP(=O)(OC)OC
inactive: Potency [1] | Potency [2] | Potency [3] | Potency [4] | Potency [5] | Potency [6] | Potency [7] | Potency [8]

Oc1cc(Cl)cc(Cl)c1
inactive: Potency [1] | Potency [2] | Potency [3] | Potency [4] | Potency [5] | Potency [7]

Cc1cnc2c(C(=O)O)c(Cl)ccc2c1
inactive: Potency [1] | Potency [2] | Potency [3] | Potency [4] | Potency [5] | Potency [7] | Potency [8]
